Measured values: PubChem BioAssay (NCATS)
Inconclusive results are not listed. Where a call stands in place of a potency, no number is given. The source made the active and inactive calls. The call rests on the fitted dose curve; in most records, active means well fitted cell-killing curve with a large enough effect; inconclusive means small, poorly fitted or top-dose-only effect; inactive means flat fitted curve, though single readings scatter.

Test: Quantitative highthroughput screen to assess conditional lethalithy of P12 Ichikawa cells grown in Human Plasma-Like Medium with dialyzed fetal bovine serum (HPLM+ds) (AID 1963879); further: nearly all actives have a fitted effect of over 35% in size
Conditions: ATP luminescence, 48 h; Potency: viability; series mostly up to 45.8 µM
Description: Assay Provider: Jason Cantor Ph.D.
Department of Biochemistry
University of Wisconsin-Madison, Madison, WI, USA
Chemical screening studies have identified drug sensitivities across hundreds of cancer cell lines but most putative therapeutics fail to translate. Discovery and development of drug candidates in models that more accurately reflect nutrient levels in human blood is a major challenge. Here we performed high-throughput screens in conventional versus Human Plasma-Like Medium (HPLM) to identify compounds that were "missed" when screening using the artificial culture condition. Sets of conditional anticancer compounds spanned phases of clinical development and included non-oncology drugs were assessed. […] We also traced conditional phenotypes for several chemotherapeutics to availability of HPLM-specific metabolites and confirmed others for compounds whose reported targets are encoded by nonessential genes. Our findings establish generalizable strategies for exploiting conditional lethality in HPLM to reveal therapeutic candidates and mechanisms of action in cancer cells.
Described herein are the results of each viability screens against three cell lines: NOMO1 (an acute myeloid leukemia cell line); P12-Ichikawa (a T-cell acute lymphoblastic leukemia); and SEM (a B-cell ALL). Each assay was screened using 3 different cell culture media: homemade human plasma-Like medium with 10% dialyzed fetal bovine serum (HPLM+ds); RPMI1640 with 10% untreated FBS and 5mM glucose (RPMI+s); and RPMI1640 with 10% dialyzed fetal bovine serum and 5 mM glucose (RPMI+ds).
PROTOCOL TABLE (as described by Inglese J, Shamu CE and Guy RK. 2007)
SEQUENCE No. (e.g., 1, 2, 3, etc.); […] (e.g., Cells, Incubation, Reagent, etc.); VALUE and DESCRIPTION.
1; Cells; 5 uL; white, solid bottom 1536-well Greiner assay plate.
2; Compounds; 23 nL; Kalypsis pin tool (Wako USA) equipped with a 1536-well pin head to transfer to the assay plates.
3; Incubation; 48 hours; 37C incubation.
4; Reagent; 3 uL; CellTiter Glo (Promega).
5; Incubation; 5 min, room temperature
6; Detection; Luminescence, Viewlux PerkinElmer.
NOTES (numbers refer to Sequence numbers above)
1. Briefly, 5 ul of cell reagent was dispensed using a Multidrop Combi Dispenser. The NOMO1 and SEM cells were plated at 500 cells/well and the P12-Ichikawa line at 1000 cells/well.
2. After seeding the cells, 23 nL of MIPE 4.1 library compounds (in DMSO) were added to each plate using a Kalypsys 1536 Pintool dispenser. Bortezomib at final concentration of […] and DMSO were added to each plate as positive and negative controls respectively. For each screen, MIPE 4.1 compounds were added over an eleven-point concentration range […] in 3-fold dilutions.
3. Each plate was covered with a stainless steel gasketed lid to prevent evaporation and incubated for 48 hour at 37C, 95% relative humidity, and 5% CO2.
4-5. Three microliter CellTilter-GloTM luminescent substrate mix (Promega) reagent was added to the assay plate and incubated at room temperature for 5 min.
6. The luminescence signal was measured using a ViewLux (PerkinElmer) multiplate reader with a 2 second exposure time per plate. Data for each compound were normalized as percent viability such that measurements for DMSO and the empty well controls in each plate were defined as 100% and 0%, respectively.
Potency means the concentration at half of the fitted maximal effect.

Row | Compound | Potency
1 | COc1ccc([C@@H]2CNC(=O)C2)cc1OC1CCCC1 | inactive
2 | CN(C1CCc2c(c3ccccc3n2CC(=O)O)C1)S(=O)(=O)c1ccc(F)cc1 (stereo not given) | 8330 nM (active)
3 | COc1cc2ncnc(Nc3cccc(Br)c3)c2cc1OC | inactive
4 | COc1cc2ncnc(Nc3cccc(Cl)c3)c2cc1OC | 4690 nM (active)
5 | CC1(C)O[C@H]2C[C@@H]3[C@H]4CCC5=CC(=O)C=C[C@]5(C)[C@@]4(F)[C@@H](O)C[C@]3(C)[C@]2(C(=O)CO)O1 | 1480 nM (active)
6 | CC(=O)SC[C@@H](C)C(=O)N1CCC[C@H]1C(=O)N[C@@H](Cc1ccccc1)C(=O)O | inactive
7 | NC(N)=NC(=O)c1nc(Cl)c(N)nc1N | 4690 nM (active)
8 | Cc1c(-c2ccnn2C)cc(C(=O)NCc2ccc(S(C)(=O)=O)cn2)c(=O)n1-c1cccc(C(F)(F)F)c1 | inactive
9 | CCOC(=O)[C@H](CCc1ccccc1)N[C@@H](C)C(=O)N1CCCC1C(=O)O (stereo not given in full) | inactive
10 | COc1cc2c(cc1OC)C1CC(=O)C(CC(C)C)CN1CC2 (stereo not given) | inactive
11 | NC(=O)Nc1cc(-c2cccc(F)c2)sc1C(=O)N[C@H]1CCCNC1 | 1870 nM (active)
12 | Cc1cc(Nc2ncnc3ccc(-c4ccc(CNCCS(C)(=O)=O)o4)cc23)ccc1Oc1ccn2ncnc2c1 | 209 nM (active)
13 | CC(=O)Nc1ccc([C@H](C)C(=O)Nc2ncc(C(C)C)s2)cc1 | 11800 nM (active)
14 | Cc1cc(C=c2sc3nc4ccccc4n3c2=O)c(C)n1-c1ccccc1 | inactive
15 | CC1(C)Cc2c(-c3ccccc3)c(-c3ccc(Cl)cc3)c(CC(=O)O)n2C1 | inactive
16 | CC1=C(CC(=O)O)c2cc(F)ccc2C1=Cc1ccc(S(C)=O)cc1 (stereo not given) | inactive
17 | C[C@](N)(Cc1ccc(O)c(O)c1)C(=O)O | inactive
18 | O=C(O)[C@@H](c1ccc(OCc2ccc3ccccc3n2)cc1)C1CCCC1 | inactive
19 | O=C(O)c1ccc2cc(-c3ccc(O)c(C45CC6CC(CC(C6)C4)C5)c3)ccc2c1 | 590 nM (active)
20 | CC=C1NC(=O)[C@H]2CSSCCC=C[C@H](CC(=O)N[C@H](C(C)C)C(=O)N2)OC(=O)[C@H](C(C)C)NC1=O | 37.2 nM (active)

Row | Compound | Potency
21 | CCOC(=O)c1c(C)n(C)c2ccc(O)cc12 | inactive
22 | CCC1=C[C@@H]2CN(C1)Cc1c([nH]c3ccccc13)[C@@](C(=O)OC)(c1cc3c(cc1OC)N(C)[C@@H]1[C@@](O)(C(=O)OC)[C@H](OC(C)=O)[C@]4(CC)C=CCN5CC[C@]31[C@@H]54)C2 | 37.2 nM (active)
23 | Cc1cccc2c1CC[C@H](CN1CCC(c3c(Cl)cccc3Cl)CC1)C[C@@H]2O | inactive
24 | CNC(=O)c1ccc(Nc2cc(Nc3ccccc3S(=O)(=O)C(C)C)c3cc[nH]c3n2)nc1 | 2350 nM (active)
25 | CS(=O)c1ccc(-c2nc(-c3ccc(F)cc3)c(-c3ccncc3)[nH]2)cc1 (stereo not given) | 9590 nM (active)
26 | O=S(=O)(NCCNCC=Cc1ccc(Br)cc1)c1cccc2cnccc12 | inactive
27 | COc1cc(C=CC(=O)CC(=O)C=Cc2ccc(O)c(OC)c2)ccc1O | 21500 nM (active)
28 | COC1=C(OC)C(=O)C(CC=C(C)CCC=C(C)CCC=C(C)CCC=C(C)CCC=C(C)CCC=C(C)CCC=C(C)CCC=C(C)CCC=C(C)CCC=C(C)C)=C(C)C1=O | inactive
29 | O=C(O)[C@H]1O[C@H](Oc2cc3oc(-c4ccccc4)cc(=O)c3c(O)c2O)[C@H](O)[C@@H](O)[C@H]1O | inactive
30 | CCOc1cc(N2CCC(O)CC2)ccc1Nc1ncc2c(n1)N(C)c1ccccc1C(=O)N2C | 2090 nM (active)
31 | Cc1nc2c([nH]1)CCN(C(=O)c1ccc(NC(=O)c3ccccc3-c3ccccc3)cc1)c1ccccc1-2 | inactive
32 | CC[C@]1(O)C[C@@H]2CN(CCc3c([nH]c4ccccc34)[C@@](C(=O)OC)(c3cc4c(cc3OC)N(C=O)[C@@H]3C45CCN4CC=C[C@](CC)([C@H]45)[C@@H](OC(C)=O)[C@]3(O)C(=O)OC)C2)C1 (stereo not given in full) | inactive
33 | NC(=O)c1cccc(-c2cccc(OC(=O)NC3CCCCC3)c2)c1 | 332 nM (active)
34 | C[C@H](CCC(=O)O)[C@H]1CC[C@H]2[C@H]3[C@@H](CC[C@]12C)[C@@]1(C)CC[C@@H](O)C[C@H]1C[C@@H]3O | inactive
35 | C[C@@H]1[C@H](C)CC[C@]2(C(=O)O)CC[C@]3(C)C(=CC[C@@H]4[C@@]5(C)CC[C@H](O)C(C)(C)[C@H]5CC[C@]43C)[C@@H]12 | inactive
36 | CCCn1c(=O)c2[nH]c(C34CC5CC3C[C@@H](C5)C4)nc2n(CCC)c1=O | inactive
37 | C=CC(=O)Nc1cc2c(Nc3ccc(F)c(Cl)c3)ncnc2cc1C#CC(C)(C)N1CCN(C)CC1 | 5260 nM (active)
38 | c1ccc2c(Oc3nc(Nc4ccc(N5CCOCC5)cc4)c4ncn(C5CCCCC5)c4n3)cccc2c1 | inactive
39 | CC1(CN2CCC(n3c(=O)[nH]c4ccccc43)CC2)OCc2ccccc2-n2cccc21 (stereo not given) | inactive
40 | Cc1c(O)cccc1C(=O)N[C@@H](CSc1ccccc1)[C@H](O)CN1C[C@H]2CCCC[C@@H]2C[C@@H]1C(=O)NC(C)(C)C | inactive
